Reference: PubChem BioAssay (NCI)
This is part of a sample that, as a whole, favours compounds with a hit. Of some 83,000 tested, about 20% had one in any assay.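 Testing used 96-well plates and a 48-hour single-concentration exposure. Example: -40 means 40% of the starting cells died.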 Values without a mark were called inactive. Active and inactive are the calls of the source. The calls were made as follows: active = growth percent below 10; inactive = the rest.

What follows are molecules tested on HOP-62 NSCLC (assay: NCI-60 one-dose screen, 48 h (100 = growth as untreated, 0 = no growth, -100 = all killed)). Conditions: 10 µM unless noted.

Compared with `C[C@]12CC[C@@H]3c4cc(O)c(O)cc4CC[C@H]3[C@@H]1CC[C@@H]2O`, `Cc1cc(C)c(S(=O)(=O)N2CCN(c3cc4c(cc3F)c(=O)c(C(=O)O)cn4C3CC3)CC2)c(C)c1` is higher in growth: 44.4% for the first, 57.3% for the second.

First: CCCOC(=O)C1(O)CCCC1
Second: NC(=O)NC(=O)/C=C/C(=O)OCCCl
The growth of the first is lower: 109% for the first, 114% for the second.

Compared with `COC1=CC(c2ccc[nH]2)=N/C1=C\c1[nH]c(C)c(C(=O)CCCCC(=O)NCc2ccccc2)c1C`, `CC(C)C[C@H](NC(=O)Cn1ccc(NCc2ccccc2)cc1=O)B(O)O` is lower in growth: 57.1% for the first, 44.9% for the second.

First: O=C(NNC(=S)Nc1ccccc1)c1ccccn1
Second: O=C(CNc1ccc(Cl)cc1)Nc1ccc(-c2nc3ccccc3s2)cc1
The growth of the first is lower: 37.9% for the first, 116% for the second.

Going from `COc1cc(NC(=O)CCl)ccc(=O)c1` to `COc1cc(OC)c(C(=O)/C=C/c2ccc(C(F)(F)F)cc2)c(OC)c1`, the growth falls from 113% to 55.1%.

Compared with `COc1ccc(S(=O)(=O)N2CCN(c3cc4c(cc3F)c(=O)c(C(=O)O)cn4C3CC3)CC2)c(OC)c1`, `COc1cc2nc(N3CCC[C@@H](NC4=CC(=O)c5ccccc5C4=O)C3)nc(N)c2cc1OC` is higher in growth: 86.6% for the first, 94.5% for the second.

Compared with `COc1ccc(Cn2cc(COc3cc(/C=C/C(=O)c4cc(OC)c(OC)c(OC)c4)ccc3OC)nn2)cc1`, `COc1ccc(C(=O)/C=C/c2cc(C(=O)c3cc(OC)c(OC)c(OC)c3)ccc2OC)cc1` is higher in growth: 19.2% for the first, 100% for the second.

Compared with `CC(C(=O)n1cc(-c2ccccc2)c(-c2ccccc2)c1)c1ccccc1` (stereo not drawn), `CC(C)(C)OC(=O)N[C@@H](Cc1ccccc1)C(=O)N(Cc1ccccc1)C1(C(=O)NCc2ccccc2)CCN(Cc2ccccc2)CC1` is lower in growth: 95.4% for the first, 56.2% for the second.

Compared with `C=CCOc1cccc(/C=C/C(=O)c2sc(Nc3cccnc3)nc2C)c1`, `Cc1nc(Nc2cccnc2)sc1C(=O)/C=C/c1ccc(F)cc1` is lower in growth: 68.2% for the first, 30.4% for the second.

Going from `CCC1CCc2nc3sc(C(=O)Nc4cccc(C)c4)c(N)c3cc2C1` (stereo not drawn) to `Cc1cccc(NC(=O)c2sc3nc4c(cc3c2N)CCCC4)c1`, the growth falls from 87% to 37.8%.

Going from `COc1ccc(-c2cn[nH]c2-c2cc(OC)c3c(c2)OCCO3)cc1` to `COc1ccc(C2=CC(c3ccc(Oc4ccnc5cc(Cl)ccc45)c(OC)c3)c3c(nc(OC)[nH]c3=O)N2)cc1` (stereo not drawn), the growth rises from 24% to 81.8%.

First: CCNC(=O)C1CCCN1C(=O)C(CCCN=C(N)N)NC(=O)C(CC(C)C)NC(=O)C(CC(C)C)NC(=O)C(Cc1ccc(O)cc1)NC(=O)C(CO)NC(=O)C(Cc1c[nH]c2ccccc12)NC(=O)C(Cc1cnc[nH]1)NC(=O)C1CCC(=O)N1 (stereo not drawn)
Second: CC[C@]1(O)C[C@@H]2CN(Cc3c([nH]c4ccccc34)[C@@](C(=O)OC)(c3cc4c(cc3OC)N(C)[C@H]3[C@@](O)(C(=O)OC)[C@H](OC(C)=O)[C@]5(CC)[C@@H]6C[C@@H]6CN6CC[C@]43[C@@H]65)C2)C1
The growth of the first is higher: 96.8% for the first, 38.8% for the second.

Going from `COC(=O)c1cc(-c2cccs2)c(C#N)c(N)c1C#N` to `CCCCNC(=O)NS(=O)(=O)c1ccc(N2N=C(c3ccc(C)cc3C)CC2c2ccc(OC)cc2)cc1` (stereo not drawn), the growth rises from 90.3% to 92%.

Compared with `CCOC(=O)[C@H](CSSc1ncnc2cc[nH]c12)NC(=O)[C@@H](C)c1ccc2cc(OC)ccc2c1`, `COc1ccc(C(=O)c2cc(OC)c(OC)c(OC)c2)cc1/C=C/C(=O)c1ccc(OC)c(OC)c1` is higher in growth: 23.2% for the first, 58.6% for the second.

First: COc1ccccc1CNCCCN1C(=O)c2ccc3c4c(ccc(c24)C1=O)C(=O)N(CCCNCCCCNCCCCN)C3=O
Second: Cc1nn(-c2ccc(Cl)cc2)c(=O)n1CCOc1ccccc1Cl
The growth of the first is lower: 22.2% for the first, 75.2% for the second.

First: O=S(=O)(c1ccccc1)n1ccc(-c2ccc3c(c2)CCO3)n1
Second: O=C(O)c1ccc(-n2c(=O)c3ccccc3c3ccccc3c2=O)cc1
The growth of the first is lower: 98.8% for the first, 102% for the second.

First: COc1ccc(/C=C2\CCCC3=C2NC(C)=NC3c2ccc(OC)c(OC)c2)cc1OC (stereo not drawn)
Second: O=C(CCl)NCCNc1nccc(Nc2ccc(S(=O)(=O)Nc3ccccn3)cc2)n1
The growth of the first is higher: 32.1% for the first, 26% for the second.

With `COc1cc(C(=O)OCCCCCCCCCCC[P+](c2ccccc2)(c2ccccc2)c2ccccc2)ccc1O` the growth was -83.8% (active).
With `O=C(CCCn1c(=O)c2sc3ccccc3c2n2nnc(-c3ccccc3)c12)NCCc1cnc[nH]1` the growth was -59.8% (active).
With `CC[C@H](C)[C@H]1NC(=O)[C@@H](N[C@](C)(O)[C@@H](N)CC(C)C)[C@@H](C)OC(=O)[C@H](Cc2ccc(OC)cc2)N(C)C(=O)[C@@H]2CCCN2C(=O)[C@H](CC(C)C)NC(=O)[C@@H](C)C(=O)[C@H](C(C)C)OC(=O)C[C@@H]1O` the growth was -31.1% (active).
For `O=C1N=C(c2c(-c3[nH]c(=O)c4ccc(Br)cc4c3O)c(O)c3ccccc3c2O)C(=O)c2cc(Br)ccc21`, the growth was -52.9% (active).
